Target: PUM1 PUF domain R5-GRA (Homo sapiens, UniProt Q14671 828-1176, C1007G;Q1011A)
Test: yeast three-hybrid, YBZ-1, SC-Leu-His + 0.5 mM 3-AT, 4 days
Conditions: tags: N-Gal4 AD-HA kept; label: inside an RPR1-promoter hybrid RNA with tandem MS2 sites; ssRNA
In short: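 The interaction score is the logarithmic change in variant frequency from input to selection. It uses log2, with a pseudocount of 1 for absent variants, and frequencies came from PCR-amplified, Illumina-sequenced repeat regions. The libraries were Pumilio-1 PUF domains randomized at the three base-contacting residues per repeat, co-expressed with matching RNA elements in strain YBZ-1 (LexA–MS2 coat fusion, HIS3 reporter). Plating lasted four days on SC-Leu (input) or SC-Leu-His + 0.5 mM 3-AT (selection).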

PUM1 PUF domain R5-GRA, sequence (Q14671 828-1176 C1007G/Q1011A): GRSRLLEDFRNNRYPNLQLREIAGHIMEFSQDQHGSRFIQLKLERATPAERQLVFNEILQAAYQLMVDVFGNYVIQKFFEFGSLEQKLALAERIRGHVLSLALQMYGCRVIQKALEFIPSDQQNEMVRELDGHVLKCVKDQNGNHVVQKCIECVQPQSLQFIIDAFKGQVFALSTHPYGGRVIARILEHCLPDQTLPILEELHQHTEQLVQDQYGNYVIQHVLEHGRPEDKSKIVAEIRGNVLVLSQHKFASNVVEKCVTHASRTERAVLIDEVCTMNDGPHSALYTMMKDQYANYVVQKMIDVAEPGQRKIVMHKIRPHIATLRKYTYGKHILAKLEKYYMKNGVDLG

| Sequence | binding signal |
| --- | --- |
| GGCUAGAACUAGUGGAUCCCCCGGCGCCCGGCGGCUCGAGCCCGGGUAAGUGUUAAUAGUCUGCAUGCCGCCGGGCGCCAUGCCUGCAGGUCGACUCUAGAAAACAUG | 2.93 log2 enrichment (interaction score) |
| GGCUAGAACUAGUGGAUCCCCCGGCGCCCGGCGGCUCGAGCCCGGGUAAGUGUAAAUAGUCUGCAUGCCGCCGGGCGCCAUGCCUGCAGGUCGACUCUAGAAAACAUG | 2.95 log2 enrichment (interaction score) |
| GGCUAGAACUAGUGGAUCCCCCGGCGCCCGGCGGCUCGAGCCCGGGUAAGUGUGAAUAGUCUGCAUGCCGCCGGGCGCCAUGCCUGCAGGUCGACUCUAGAAAACAUG | 1.36 log2 enrichment (interaction score) |

From article PMC8384837, “Expanding the binding specificity for RNA recognition by a PUF domain”
